Many of the other results were omitted from the sample, so hits are more common in it than they were.
nsP2pro primary – blocks chikungunya virus nsP2 protease peptide cleavage. AID 1964107. Potency, µM (series often up to 24.9 µM), most hits filed as inhibitors. actives 1.1% (n = 31,000). FRET peptide cleavage, nsP2pro, fluorescence 1 h. Q8JUX6; further: nearly all actives have a fitted effect of over 60% in size
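Purified recombinant nsP2pro (150 nM final) in 10 mM Tris-HCl pH 8.0 with 0.01% Tween 20 was preincubated 15 min at room temperature with compound (7 concentrations, up to 25 uM). FRET peptide 2 substrate (2.5 uM final) was then added; fluorescence was read after 1 h.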
CHIKV nsP2 cell – secondary cell-based test for CHIKV nsP2 protease inhibitors; shares compounds with nsP2pro primary; cell-based CHIKV nsP2 protease reporter assay; Potency, µM (doses to about 51.1 µM), most hits filed as inhibitors; actives 10% (n = 450); AID 1964100; further: nearly all actives have a fitted effect of over 70% in size
NSP2 full ctr – full-length CHIKV NSP2 protease inhibition, selectivity; actives 39% (n = 410); Potency, µM (series often up to 50.7 µM), most hits filed as inhibitors; shares compounds with nsP2pro primary; AID 1964101; Full-length CHIKV NSP2 protease enzymatic counterscreen; further: nearly all actives have a fitted effect of over 65% in size
Furin counterscr – human furin inhibition, counterscreen for nsP2pro inhibitors; shares compounds with nsP2pro primary; AID 1964102; Potency, µM (series often up to 50.6 µM), hits mostly inhibitors; actives 6% (n = 410); Recombinant human furin enzymatic counterscreen, fluorogenic substrate
NS23 peptide cs – blocks CHIKV nsP2 protease cleavage of endogenous NS2/3 peptide; shares compounds with nsP2pro primary; Purified CHIKV nsP2 protease, endogenous NS2/3 peptide cleavage; Potency, µM (doses to about 51 µM), actives largely listed as inhibitors; actives 34% (n = 410); AID 1964103; further: nearly all actives have a fitted effect of over 55% in size
Papain counter – selectivity counter-screen for CHIKV nsP2 protease inhibitors: papain; purified papain protease activity, enzymatic inhibition; Potency, µM (series often up to 51 µM), most hits filed as inhibitors; AID 1964104; actives 5% (n = 410); shares compounds with nsP2pro primary
Target sequence (P00784 whole entry, looked up): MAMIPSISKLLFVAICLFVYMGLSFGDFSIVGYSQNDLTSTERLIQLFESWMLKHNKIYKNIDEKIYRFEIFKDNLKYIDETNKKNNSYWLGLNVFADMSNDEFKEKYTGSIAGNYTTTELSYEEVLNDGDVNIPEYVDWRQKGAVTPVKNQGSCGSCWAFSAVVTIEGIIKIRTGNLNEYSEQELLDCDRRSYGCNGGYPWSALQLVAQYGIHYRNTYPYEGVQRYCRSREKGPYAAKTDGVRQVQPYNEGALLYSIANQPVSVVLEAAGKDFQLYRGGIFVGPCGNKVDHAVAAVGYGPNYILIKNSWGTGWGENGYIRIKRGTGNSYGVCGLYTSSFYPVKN
nsP2pro confirm – CHIKV nsP2 protease inhibition, confirmatory qHTS; actives 43% (n = 410); CHIKV nsP2 protease enzymatic activity, qHTS; AID 1964105; Potency, µM (top dose mostly 25.5 µM), most hits filed as inhibitors; shares compounds with nsP2pro primary; further: nearly all actives have a fitted effect of over 75% in size
HCV NS3 4A cs – inhibits HCV NS3/4A protease in an nsP2pro selectivity counterscreen. Potency, µM (titrated, usually from 50.9 µM), usual class: inhibitors. actives 20% (n = 410). HCV NS3/4A protease biochemical counterscreen. shares compounds with nsP2pro primary; further: nearly all actives have a fitted effect of over 55% in size
Of the large screens only hits and unclear results are named; the others gave an inactive call (follow-up assays come after a bar, where shown); ! = repeats disagree. The call rests on the fitted dose curve.

CNc1oc(-c2c[nH]c3ccccc23)nc1C#N	none
Cc1cc(C2=NOC(c3cc(Cl)cc(Cl)c3)(C(F)(F)F)C2)ccc1C(=O)NCC(=O)NCC(F)(F)F (stereo not given)	none
COc1ccc(NC(=O)c2nc(S(=O)(=O)Cc3ccc(C)cc3)ncc2Cl)cc1	none
O=P(O)(O)OC1C(OP(=O)(O)O)C(OP(=O)(O)O)C(OP(=O)(O)O)C(OP(=O)(O)O)C1OP(=O)(O)O (stereo not given)	none
O=[S+]([O-])(Nc1ccccc1)c1ccc(NCc2cccc(C(F)(F)F)c2Cl)cc1	none
CCC(C)C(=O)OC1CCC=C2C=CC(C)C(CCC3CC(O)CC(=O)O3)C21 (stereo not given)	nsP2pro primary inconclusive | CHIKV nsP2 cell inactive | NSP2 full ctr inactive | Furin counterscr inactive | NS23 peptide cs inactive | Papain counter inactive | nsP2pro confirm inactive | HCV NS3 4A cs inactive
O=C(NCc1cccnc1)c1cc(CN2CCC(Cc3ccccc3)CC2)on1	none
Fc1ccc(Nc2cc(-c3ccccc3)nc(-c3ccncc3)n2)cc1F	none
O=C1c2ccccc2NC(c2ccc(-c3cccs3)o2)N1O (stereo not given)	nsP2pro primary 5.62µM | CHIKV nsP2 cell inactive | NSP2 full ctr inactive | Furin counterscr inactive | NS23 peptide cs inactive | Papain counter inactive | nsP2pro confirm inactive | HCV NS3 4A cs inactive
CC1=C2C3OC(=O)C(C)C3(O)CCC2(C)CCC1=O (stereo not given)	none
c1ccc(-n2cc(-c3nnc4n3CCCCC4)c3ccccc32)cc1	none
Fc1ccc(NC(=S)Nc2nnc(-c3ccncc3)s2)cc1C(F)(F)F	none
CC[C@@]1(O)C[C@H](O[C@H]2C[C@H](N(C)C)[C@H](O[C@H]3C[C@H](O)[C@H](O[C@H]4CCC(=O)[C@H](C)O4)[C@H](C)O3)[C@H](C)O2)c2c(cc3c(c2O)C(=O)c2c(O)cccc2C3=O)[C@@H]1C(=O)OC	nsP2pro primary inconclusive | CHIKV nsP2 cell inactive | NSP2 full ctr inconclusive | Furin counterscr inactive | NS23 peptide cs inconclusive | Papain counter inactive | nsP2pro confirm inconclusive | HCV NS3 4A cs inactive
C=C1[C@@H]2CC[C@@]3(C)[C@H](c4ccoc4)OC(=O)C[C@]13O[C@H]1CC(=O)C(C)(C)[C@H](C(OC(C)=O)C(=O)OC)[C@]12C (stereo not given in full)	none
CCCOc1ccccc1C(C)Nc1nc(-c2cccnc2)nc2c1CNC2 (stereo not given)	none
O=C(Nc1ccccc1)Nc1ccc2n(c1=O)C[C@H]1C[C@@H]2CN(C(=O)c2ccccc2)C1	none
c1nc(N2CCC(N3CCCC3)CC2)c2cc(-c3ccc4c(c3)OCO4)ccc2n1	none
COC(=O)[C@H](O)[C@H]1C(C)(C)[C@H](OC(=O)C(C)C)[C@@]2(O)C(=O)[C@]1(C)C1CC[C@]3(C)C(CC(=O)O[C@H]3c3ccoc3)[C@]13O[C@@H]32 (stereo not given in full)	nsP2pro primary inconclusive | CHIKV nsP2 cell inactive | NSP2 full ctr inconclusive | Furin counterscr inactive | NS23 peptide cs inactive | Papain counter inactive | nsP2pro confirm inconclusive | HCV NS3 4A cs inactive
O=c1oc2c3c(ccc2c2ccccc12)OCN(Cc1ccccc1Cl)C3	nsP2pro primary 1.12µM | CHIKV nsP2 cell inactive | NSP2 full ctr inactive | Furin counterscr inactive | NS23 peptide cs 11.6µM | Papain counter inactive | nsP2pro confirm 4µM | HCV NS3 4A cs inactive
C/C(=C(\CCOC(=O)c1ccccc1)SS/C(CCOC(=O)c1ccccc1)=C(/C)N(C=O)Cc1cnc(C)nc1N)N(C=O)Cc1cnc(C)nc1N	nsP2pro primary 8.8µM | CHIKV nsP2 cell inactive | NSP2 full ctr 13µM | Furin counterscr inactive | NS23 peptide cs 5.8µM | Papain counter inactive | nsP2pro confirm 8µM | HCV NS3 4A cs 5.8µM
CCCC1CN(Cc2ccc(OC)cc2)[S+](=O)([O-])c2cnccc2O1 (stereo not given)	none
NC(=O)c1ccc[n+]([C@@H]2O[C@H](COP(=O)([O-])O)[C@@H](O)[C@H]2O)c1	none
CCCS(=O)(=O)Nc1ccc(=O)n2c1[C@@H]1C[C@@H](CN(C(=O)c3ccc(OC)cc3)C1)C2	none
COc1ccccc1CC(=O)N1CCC2(CC1)N=C(c1ccc(C)cc1)NO2	none
Cc1ccc(C(=O)N2CC[C@@](C)(O)[C@@H](Cc3ccccc3)C2)cc1C	none
CC[C@@]1(C(=O)O)C[C@H](C(=O)N(C)CCO)[C@H](c2ccc(F)cc2)N1C	none
COC(=O)[C@]12CCC(C)(C)C[C@H]1[C@H]1C(=O)C=C3[C@@]4(C)C=C(C#N)C(=O)C(C)(C)[C@@H]4CC[C@@]3(C)[C@]1(C)CC2	nsP2pro primary inconclusive | CHIKV nsP2 cell inconclusive | NSP2 full ctr inconclusive | Furin counterscr inactive | NS23 peptide cs inconclusive | Papain counter inconclusive | nsP2pro confirm inconclusive | HCV NS3 4A cs inactive
O=C1C=CC2OC(c3ccccc3)C(O)C2O1 (stereo not given)	nsP2pro primary inconclusive | CHIKV nsP2 cell inconclusive | NSP2 full ctr inconclusive | Furin counterscr inactive | NS23 peptide cs inconclusive | Papain counter inactive | nsP2pro confirm inconclusive | HCV NS3 4A cs inconclusive
Cc1cc(C)nc(NC(=S)N2CCN(c3ccncc3)CC2)c1	none
COc1cc(CCO)ccc1O[C@@H]1O[C@H](CO)[C@@H](O)[C@H](O)[C@H]1O	nsP2pro primary inconclusive | CHIKV nsP2 cell inactive | NSP2 full ctr inactive | Furin counterscr inactive | NS23 peptide cs inactive | Papain counter inactive | nsP2pro confirm inconclusive | HCV NS3 4A cs inactive
C/C(=C\c1cccc(C(F)(F)F)c1)C1Nc2cccc3cccc(c23)N1	none
O=C1c2ccccc2C(=O)N1Cc1ccccc1	none
O=C(Nc1ccc(OC(F)(F)F)cc1)c1cc(-c2ccc(Cl)cc2)on1	none
Cc1cc(C)nc(NC(=S)N2CCN(c3ncnc4sccc34)CC2)c1	none
CCN(CC)CCNc1ccc2ncn3c4ccc(O)cc4c(=O)c1c23	none
COc1ccc(C2CC(=O)c3c([nH]c(C(=O)OCc4ccccc4)c3C)C2)cc1OC (stereo not given)	none
O=C(/C=C/c1ccc(O)c2c1[C@H](C(=O)O)[C@@H](c1ccc(O)c(O)c1)O2)O[C@H](Cc1ccc(O)c(O)c1)C(=O)O	none
Clc1ncoc1-c1c[nH]c2ccccc12	nsP2pro primary inconclusive | CHIKV nsP2 cell inactive | NSP2 full ctr inactive | Furin counterscr inactive | NS23 peptide cs inactive | Papain counter inactive | nsP2pro confirm inactive | HCV NS3 4A cs inactive
O=C(NCCc1c[nH]c2ccc(O)cc12)c1ccc2ccccc2c1O	none
CC(NC(=O)[C@H](Cc1ccccc1)NC(=O)OCc1ccccc1)C(=O)CF (stereo not given in full)	none
CC1(C)CCC(C)(C)c2cc(Cn3cccn3)c(/C=C/c3ccc(C(=O)O)cc3)cc21	none
Fc1cc(Nc2nc(-c3ccncc3)nc3ccccc23)ccc1-c1cccc(OC(F)F)c1	none
Cc1ccc(S(=O)(=O)Nc2ccc(Cl)cc2C(=O)Nc2nc(-c3ccccc3)cs2)cc1	none
O=C(Nc1ccc2[nH]c(=O)oc2c1)C(=O)N1CCC(Cc2ccc(F)cc2)CC1	none

Assay outcomes deposited in PubChem BioAssay by National Center for Advancing Translational Sciences (NCATS).
